The source of these data is PubChem BioAssay.

“And” between values parts separate entries of the source, which are not always exact repeats. Equal values may be shown once. The source made the active and inactive calls. Unless noted, no stated cut-off is given here; in the data, active means inhibition above about 80%; inactive means the rest.

In general, inhibition refers to the change of the read-out against control, counted positive when it falls.

The nature of assay [1]: viability loss with induced miR-34 in A549 – imaging, A549 dox-inducible miR-34, nuclei and caspase counts, primary screen (AID 1347080;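 active means compounds whose cell count with miR-34 switched on is under 0.7 times the count with it off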). The following applies: A549 miR-34 inducible, Hoechst nuclei count, 48 h.
Assay [2] is described as follows: MELAS cybrid and Rieske KO viability enhancers – cell-based, MELAS cybrids, Rieske KO mouse fibroblasts, CellTiter-Glo, primary screen (AID 1508586;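 active means mean z-score across replicates of 1.96 or higher in either the MELAS or the Rieske mutant cell line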;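 further: z relative to plate mean and SD of compound and empty wells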). Conditions: low glucose. In general terms: Cellular ATP, detected with luciferase, serves as a proxy for viable cell number.
The nature of assay [3]: galactose survival enhancers in mitochondrial complex I cybrids – cell-based, galactose medium, ATP luminescence, primary screen (AID 1645843;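 active means z-score of at least 1.8 in each of two replicates, scored against plate mean and spread of sample wells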;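 further: positive z means more ATP and so rescue of galactose-driven cybrid death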). The following applies: complex I mutant cybrid cells, 72 h, stronger effect = higher value.
Assay [4] in a line: growth inhibition, single agent or in combination, cell-based, chromothripsis tumors, cisplatin or BGB combos (AID 1671449).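 Further: cells exposed for 96 hours; 0% = vehicle DMSO and 100% = killing by high DMSO.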 Conditions: LFS_MB_P medulloblastoma cells.
A short description of assay [5]: growth inhibition, single agent and combos, cell-based, chromothripsis tumors, cisplatin or BGB combos (AID 1671450).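 Further: cells exposed to compound for four days; 0% = vehicle DMSO and 100% = cell killing by high DMSO.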 The following applies: HDN33 neuroblastoma cells, stronger effect = higher value.
Assay [6] in a line: growth inhibition, single agents and combos, ICB984, cell-based, cisplatin or BGB combos, synergistic combos for chromothripsis tumors (AID 1671451; call rule not given here;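 further: cells exposed for 96 hours before readout; 0% = vehicle DMSO and 100% = killing by high DMSO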). The following applies: ICB984 medulloblastoma cells, drug combinations, stronger effect = higher value.
Assay [7] in a line: growth inhibition, single agents and combos, LFS_MB_1R, cell-based, cisplatin or BGB combos, synergistic combos for chromothripsis tumors (AID 1671452).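 Further: cells exposed for 96 hours before readout.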 Conditions: LFS_MB_1R medulloblastoma cells, stronger effect = higher value.
Assay [8] in a line: growth inhibition, single agents and combos, HTB85, cell-based, BGB or cisplatin IC20 combos, synergistic combos for chromothripsis tumors (AID 1671453).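 Further: cells exposed for 96 hours before readout; 0% = vehicle DMSO and 100% = high DMSO killing control.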 The following applies: HTB85 osteosarcoma cells, drug combinations, stronger effect = higher value.
Assay [9] is described as follows: growth inhibition, single agents and combos, CRL2098, cell-based, BGB or cisplatin IC20 combos, synergistic combos for chromothripsis tumors (AID 1671454).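 Further: cells exposed for 96 h before readout; 0% = vehicle DMSO and 100% = killing by high DMSO.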 The following applies: CRL2098 osteosarcoma cells, drug combinations, stronger effect = higher value.
The nature of assay [10]: growth inhibition, single agents and combos, HD-MB03, cell-based, BGB or cisplatin IC20 combos, synergistic combos for chromothripsis tumors (AID 1671455; in the data active means inhibition above about 83%;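 further: 0% = vehicle DMSO and 100% = high DMSO as cytotoxic control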). Conditions: HD-MB03 medulloblastoma cells, stronger effect = higher value.
Assay [11] can be described thus: growth inhibition, single agents and combos, UWB1.289, cell-based, BGB or cisplatin combos, synergistic combos for chromothripsis tumors (AID 1671456).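 Further: cells exposed to compound for four days; 0% = vehicle DMSO and 100% = killing by high DMSO.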 Conditions: UWB1.289 ovarian carcinoma cells, stronger effect = higher value.
A short description of assay [12]: growth inhibition, single agents and combos, LFS_MB_2R, cell-based, cisplatin combos, synergistic combos for chromothripsis tumors (AID 1671457).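 Further: cells exposed to compound for four days before readout.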 The following applies: LFS_MB_2R medulloblastoma cells, stronger effect = higher value.
Assay [13] is described as follows: growth inhibition, MDA-MB-436, cell-based, BGB or cisplatin combos, synergistic combos for chromothripsis tumors (AID 1671458; call rule not given here;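 further: cells exposed for 96 hours; 0% = vehicle DMSO and 100% = killing by high DMSO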). The following applies: MDA-MB-436 breast carcinoma growth inhibition, drug combinations, stronger effect = higher value.
Assay [14] is described as follows: UWB1.289_BRCA1 ovarian cancer growth, cell-based, BGB or cisplatin combinations (AID 1671459). Conditions: UWB1.289 BRCA1 ovarian carcinoma, drug combinations, stronger effect = higher value.
Assay [15] can be described thus: drug combination toxicity in non-malignant astrocytes – cell-based, BGB or cisplatin IC20 combos, cytotoxicity control for chromothriptic childhood tumor combination screen (AID 1671460).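 Further: cells exposed to compounds for 96 hours before viability readout; 0% = vehicle and 100% = killing control.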 Conditions: Human astrocytes, viability inhibition, drug combinations, at 0.5 µM, stronger effect = higher value.
The nature of assay [16]: BT084 cell growth, single and combined drugs, ICGC_MB145, cisplatin and BGB IC40 combos (AID 1671461).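 Further: cells exposed to drugs for 96 hours; 0% = vehicle DMSO and 100% = high DMSO full killing control.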 Conditions: BT084 medulloblastoma cells, drug combinations, stronger effect = higher value.
Assay [17] in a line: RCMB18 cell growth, single agent and combined, cisplatin and BGB IC40 combos (AID 1671462).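 Further: cells exposed to compound for four days.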 Conditions: RCMB18 medulloblastoma cells, stronger effect = higher value.
Assay [18] in a line: CRL1545 cell growth, single agent and combined, cisplatin and BGB IC20 combos (AID 1671464).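 Further: cells exposed to compound for 96 hours before readout; 0% = vehicle DMSO and 100% = high DMSO killing control.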 Conditions: CRL1545 osteosarcoma cells, stronger effect = higher value.
The mark [19] stands for this setting: stronger effect = lower value, cell number ratio, induced over uninduced.
Setting [20] is: measured here: relative caspase fold change +Dox/-Dox.
The mark [21] stands for this setting: measured here: total cells with miR-34 induction, stronger effect = lower value.
[22] abbreviates: measured here: total cells without miR-34 induction.
Setting [23] is: MELAS cybrid survival, CellTiter-Glo 48 h, stronger effect = higher value.
Setting [24] is: Rieske KO mouse fibroblast survival, CellTiter-Glo 72 h.
[25] abbreviates: measured here: combination with BGB IC40, at 0.05 µM.
Where [26] appears, read: measured here: with BGB IC20 combination, at 0.5 µM.
Setting [27] is: measured here: with cisplatin IC20 combination, at 0.5 µM.
[28] abbreviates: measured here: combination with cisplatin, at 0.5 µM.
[29] abbreviates: measured here: combination with cisplatin, at 5 µM.

On to `Nc1nc(Cl)nc2c1ncn2C1CC(O)C(CO)O1` (stereo unspecified), for which the fold change is 0.657 (active) and 0.485 (active) in assay [1] (setting [19]); 3.27 and 5.56 in assay [1] (setting [20]). The cell count in [1] (setting [21]) was 1440 and 1620; in assay [1] (setting [22]), 2200 and 3330. In addition, the z-score in [2] (setting [23]) was 0.255 (inactive); in [2] (setting [24]), 0.0981; in assay [3], -1.71 (inactive). In addition, the inhibition is -16% (inactive) and 3.33% (inactive) in assay [4] (at 0.5 µM, stronger effect = higher value); -14.4% and 7.64% in assay [4] (measured here: combination with BGB IC20, at 0.005 µM); -28.7% and 21.8% in assay [4] (measured here: combination with BGB IC40, at 0.005 µM); -54.9% and 15% in assay [4] (setting [25]); -23.7% and 50.7% in assay [4] (measured here: combination with cisplatin, at 0.5 µM, stronger effect = higher value); 76.7% and 86.2% in assay [4] (measured here: combination with cisplatin, at 5 µM, stronger effect = higher value). Further, the inhibition in assay [5] (BGB combo, at 5 µM) is 83.3% and 87.6%; in assay [5] (at 0.5 µM) it was 6.11% (inactive) and 14.7% (inactive); in assay [5] (cisplatin combo, at 5 µM), 79% and 81.5%; in assay [5] (setting [26]) it was 10.3% and 9.34%; in assay [5] (setting [27]) it was -1.24% and 16.1%; in assay [5] (single agent, at 5 µM), 84.5% and 87.2%. Also, the inhibition was -1.92% and -30.4% in assay [6] (BGB IC20 combo, at 0.005 µM); -14.5% and -25.7% in [6] (BGB IC40 combo, at 0.005 µM); -14.6% and -11.7% in assay [6] (BGB IC40 combo, at 0.05 µM); -34.2% (inactive) and -10.6% (inactive) in assay [6] (at 0.5 µM); -18.7% and -11.7% in [6] (cisplatin combo, at 0.05 µM); -35.7% and -23.4% in assay [6] (cisplatin combo, at 0.5 µM). The inhibition is -35.2% and -39.5% in assay [6] (cisplatin combo, at 5 µM); -14.9% and -11.7% in [6] (measured here: 5 uM single agent, at 5 µM); -20.9% (inactive) and -13% (inactive) in [7] (at 0.5 µM); -46.2% and -32.5% in assay [7] (setting [25]); 26.2% and 30.5% in [7] (setting [28]); 52% and 76.7% in assay [7] (setting [29]). Moreover, the inhibition is 22.5% (inactive) and 18.5% (inactive) in [8] (at 0.5 µM); 21.3% and 13.2% in assay [8] (measured here: with BGB IC20, at 0.5 µM); 92.2% and 94.6% in assay [8] (measured here: with BGB IC20, at 5 µM); 10.1% and 11.2% in [8] (measured here: with cisplatin IC20, at 0.5 µM); 90.5% and 90% in assay [8] (measured here: with cisplatin IC20, at 5 µM); 94.7% and 91.5% in assay [8] (single agent, at 5 µM). Besides, the inhibition in assay [9] (at 0.5 µM) was -92.1% (inactive) and -37.1% (inactive); in assay [9] (measured here: combination with BGB at IC20, at 0.5 µM), -60.9% and -36.5%; in assay [9] (measured here: combination with cisplatin at IC20, at 0.5 µM) it was -146% and -71.4%; in assay [10] (at 0.5 µM) it was 93.4% (active) and 93.2% (active); in assay [10] (measured here: combo with BGB at IC20, at 0.5 µM), 87.7% and 88.9%; in assay [10] (measured here: combo with cisplatin at IC20, at 0.5 µM), 96.3% and 94.8%. Also, the inhibition in assay [11] (at 0.5 µM) is 12.5% (inactive) and 14.8% (inactive); in [11] (measured here: inhibition with BGB combination, at 0.05 µM), -7.25% and -6.1%; in [11] (measured here: inhibition with cisplatin combination, at 0.05 µM) it was -13.8% and -6.66%; in assay [12] (at 0.5 µM) it was -3.57% (inactive) and 10.2% (inactive); in assay [12] (setting [28]) it was 24.5% and 43.1%; in [12] (setting [29]) it was 61.9% and 69.5%. For the same compound, the inhibition in assay [13] (at 0.5 µM) is 3.02% (inactive) and 2.95% (inactive); in assay [13] (measured here: BGB combination, at 0.5 µM) it was -5.54% and -2.62%; in assay [13] (measured here: BGB combination, at 5 µM), 46.1% and 53.6%; in assay [13] (measured here: cisplatin combination, at 0.5 µM), -4.37% and -12.8%; in assay [13] (measured here: cisplatin combination, at 5 µM), 61.1% and 70%; in assay [14] (BGB combination, concentration series, at 5 µM), 43.2% and 57.7%. Also, the inhibition in [14] (at 0.5 µM) is 20.9% (inactive) and 19.3% (inactive); in assay [14] (cisplatin combination, concentration series, at 5 µM), 48.4% and 63.7%; in [15], 58.1% (inactive) and 38.4% (inactive); in assay [15] (measured here: combo with BGB IC20), 62.6% and 39.2%; in [15] (measured here: combo with cisplatin IC20), 42.6% and 31.2%; in assay [16] (at 0.5 µM), -0.858% (inactive) and 10.4% (inactive). The inhibition is 37.2% and 42% in [16] (cisplatin combination, at 0.5 µM); 65.8% and 54% in [16] (cisplatin combination, at 5 µM); -30.7% and 12.8% in assay [16] (measured here: BGB IC40 combination 0.05 uM, at 0.05 µM); 1.68% and 7.77% in assay [16] (single agent, at 5 µM); 19.1% (inactive) and 26.3% (inactive) in assay [17] (at 0.5 µM); 83.6% and 81.2% in assay [17] (cisplatin combo, at 5 µM). The inhibition in assay [17] (measured here: BGB IC40 combination, at 0.05 µM) was -5.46% and 2.56%; in assay [17] (setting [28]) it was 70.6% and 65.1%; in [17] (single agent, at 5 µM) it was 27.8% and 40.5%; in assay [18] (at 0.5 µM), -27.8% (inactive) and -35.8% (inactive); in [18] (setting [26]) it was -14.9% and -11.9%; in assay [18] (setting [27]), -36.5% and -47.7%. The inhibition in assay [18] (single agent, at 0.05 µM) is -95.3% and 17.3%; in assay [18] (single agent, at 5 µM), 75.8% and 80.1%.

For the compound `Cn1nc(-c2cccnc2)c2[nH]c(-c3ccc4c(c3)OCCO4)nc21`, the fold change was 0.86 (inactive) in assay [1] (setting [19]) and 1.08 in assay [1] (setting [20]). In addition, the cell count came out at 5270 in assay [1] (setting [21]) and 6130 in assay [1] (setting [22]). For the same compound, the results for the z-score in assay [2] (setting [23]), in [2] (setting [24]) and in assay [3] were 12.6 (active), 3.9 and 4.01 (active), respectively.

`CCOC(=O)c1cc2ccc(O)cc2oc1=O`: the fold change in assay [1] (setting [19]) was 0.98 (inactive); in assay [1] (setting [20]) it was 0.374. The cell count in assay [1] (setting [21]) came out at 10300; in assay [1] (setting [22]), 10500. The z-score in assay [2] (setting [23]) is 0.534 (inactive); in assay [2] (setting [24]), -0.345; in [3] it was 0.595 (inactive).

As for `O=C(NCC(c1ccccc1)c1ccccc1)Nc1nncs1`, the results for the fold change in assay [1] (setting [19]) and in assay [1] (setting [20]) were 0.844 (inactive) and 1.57, respectively. Moreover, the values for the cell count in [1] (setting [21]) and in [1] (setting [22]) were 7570 and 8970, respectively. In addition, the z-score was -0.117 in [2] (setting [23]), 3.64 in [2] (setting [24]) and 1.59 (inactive) in assay [3].
